Results with a measured potency or affinity are listed apart.

In this assay the test system is Cryptococcus neoformans. The note with it: Concentration 20 uM; ASSAY_TEST Inhibition of Fungal Growth; detection method Resazurin; Absorption (OD600-OD570); plate type 384well; NBS; CORNING #3640.
Usually Inhibition stands for the drop in the measured response relative to a control, in per cent. As for `Cl.O=C1CN2Cc3c(ccc(Cl)c3Cl)N=C2N1` [ANAGRELIDE HYDROCHLORIDE], the Inhibition is -6.07%.
For `CN1CCN(CCCN2c3ccccc3Sc3ccc(C(F)(F)F)cc32)CC1.Cl.Cl` [TRIFLUOPERAZINE HYDROCHLORIDE] the value was -7.04%; for `CCCC1O[C@@H]2C[C@H]3[C@@H]4CCC5=CC(=O)C=C[C@]5(C)[C@H]4[C@@H](O)C[C@]3(C)[C@]2(C(=O)CO)O1` (stereo partly drawn) [BUDESONIDE], -1.35%.
Consider `Clc1ccc2c(c1)C(N1CCNCC1)=Nc1ccccc1O2` [AMOXAPINE], for which the Inhibition is on record as -1.42%.
Take `Cc1cccc(C)c1NC(=O)C(C)N` (stereo not drawn) [TOCAINIDE]: the Inhibition was found to be 0.27%.
The result for `CC(C)NCC(O)c1ccc(NS(C)(=O)=O)cc1.Cl` (stereo not drawn) [SOTALOL HYDROCHLORIDE] reads 3.23%; that for `COCCCC/C(=N\OCCN)c1ccc(C(F)(F)F)cc1.O=C(O)/C=C\C(=O)O` [FLUVOXAMINE MALEATE], -8.17%.
The result for `CCC(=O)O[C@]1(C(=O)SCF)[C@H](C)C[C@H]2[C@@H]3C[C@H](F)C4=CC(=O)C=C[C@]4(C)[C@@]3(F)[C@@H](O)C[C@@]21C` [FLUTICASONE PROPIONATE] reads -1.8%.
The result for `OCCN1C[C@H](O)[C@@H](O)[C@H](O)[C@H]1CO` [MIGLITOL] reads 1.09%; that for `Cn1ccnc1S` [METHIMAZOLE], 0.77%; that for `CN(C)CCOC(C)(c1ccccc1)c1ccccn1.O=C(O)CCC(=O)O` (stereo not drawn) [DOXYLAMINE SUCCINATE], -8.18%.
`Nc1nc(O)c2ncn(CCC(CO)CO)c2n1` [PENCICLOVIR]: the Inhibition was -9.17%.
For `CCN(CC)CC(=O)Nc1c(C)cccc1C` [LIDOCAINE] the value was -4.85%.

The record behind these values is ChEMBL document CHEMBL4513141, “CO-ADD screening of NIH (USA) - Clinical Collection” (2021).
